Experimental data: the supplement of paper PMC7765376
Counter-ions that a name gives are not always drawn. Over roughly 1,500 compounds, “Excess HSA synergy score (sum over dose matrix of excess over highest single agent)” has its median near 43; the lowest 2% begin near -900. The sample as a whole holds a higher share of the lowest values than the screen did.

Test system: PEO-1
Assay: Excess HSA synergy score (sum over dose matrix of excess over highest single agent) (score (summed % response)); higher = less synergy / more antagonism (negative = synergy)
Conditions: 72 h, read-out: viability/apoptosis luminescence (CellTiter-Glo or Caspase3-Glo / not stated per table)
[1] = matrix design: 6x6, 5-fold dilutions (primary screen)
[2] = matrix design: 10x10, 9-step dilutions (confirmatory)

CCCCCNC(=O)N1CCC(CN(Cc2ccc(Cl)cc2)Cc2ccc([N+](=O)[O-])s2)C1 (stereo not drawn) + CC[C@H](NC(=O)[C@H](C)NC)C(=O)N1C[C@@H](O)C[C@H]1Cc1c(-c2[nH]c3cc(F)ccc3c2C[C@@H]2C[C@H](O)CN2C(=O)[C@H](CC)NC(=O)[C@H](C)NC)[nH]c2cc(F)ccc12 [Birinapant]
Excess HSA synergy score [1]: -0.0169

C[C@H](NC(=O)C(=O)Nc1ccccc1C(C)(C)C)C(=O)N[C@@H](CC(=O)O)C(=O)COc1c(F)c(F)cc(F)c1F [Emricasan] + CC[C@H](NC(=O)[C@H](C)NC)C(=O)N1C[C@@H](O)C[C@H]1Cc1c(-c2[nH]c3cc(F)ccc3c2C[C@@H]2C[C@H](O)CN2C(=O)[C@H](CC)NC(=O)[C@H](C)NC)[nH]c2cc(F)ccc12 [Birinapant]
Excess HSA synergy score [2]: -606

COc1ccnc2[nH]cc(C(=O)C(=O)N3CCN(C(=O)c4ccccc4)C[C@H]3C)c12 + CC[C@H](NC(=O)[C@H](C)NC)C(=O)N1C[C@@H](O)C[C@H]1Cc1c(-c2[nH]c3cc(F)ccc3c2C[C@@H]2C[C@H](O)CN2C(=O)[C@H](CC)NC(=O)[C@H](C)NC)[nH]c2cc(F)ccc12 [Birinapant]
Excess HSA synergy score [1]: 263

CC(C)(O)CC[C@@H](O)[C@](C)(O)[C@H]1CC[C@@]2(O)C3=CC(=O)[C@@H]4C[C@@H](O)[C@@H](O)C[C@]4(C)[C@H]3CC[C@]12C [20-hydroxyecdysone] + CC[C@H](NC(=O)[C@H](C)NC)C(=O)N1C[C@@H](O)C[C@H]1Cc1c(-c2[nH]c3cc(F)ccc3c2C[C@@H]2C[C@H](O)CN2C(=O)[C@H](CC)NC(=O)[C@H](C)NC)[nH]c2cc(F)ccc12 [Birinapant]
Excess HSA synergy score [1]: 229

NC(=O)c1c(OCc2c(F)cc(Br)cc2F)nsc1NC(=O)NCCCCN1CCCC1 + CC[C@H](NC(=O)[C@H](C)NC)C(=O)N1C[C@@H](O)C[C@H]1Cc1c(-c2[nH]c3cc(F)ccc3c2C[C@@H]2C[C@H](O)CN2C(=O)[C@H](CC)NC(=O)[C@H](C)NC)[nH]c2cc(F)ccc12 [Birinapant]
Excess HSA synergy score [1]: 11

Nc1nc(=O)n([C@H]2C[C@H](O)[C@@H](CO)O2)cc1F + CC[C@H](NC(=O)[C@H](C)NC)C(=O)N1C[C@@H](O)C[C@H]1Cc1c(-c2[nH]c3cc(F)ccc3c2C[C@@H]2C[C@H](O)CN2C(=O)[C@H](CC)NC(=O)[C@H](C)NC)[nH]c2cc(F)ccc12 [Birinapant]
Excess HSA synergy score [1]: -352

Nc1nc(Cl)nc2c1ncn2[C@H]1C[C@H](O)[C@@H](CO)O1 [Cladribine] + CC[C@H](NC(=O)[C@H](C)NC)C(=O)N1C[C@@H](O)C[C@H]1Cc1c(-c2[nH]c3cc(F)ccc3c2C[C@@H]2C[C@H](O)CN2C(=O)[C@H](CC)NC(=O)[C@H](C)NC)[nH]c2cc(F)ccc12 [Birinapant]
Excess HSA synergy score [1]: -229
Excess HSA synergy score [2]: -1080

COc1ccc(-c2c(-c3ccc(O)cc3O)n[nH]c2C)cc1 + CC[C@H](NC(=O)[C@H](C)NC)C(=O)N1C[C@@H](O)C[C@H]1Cc1c(-c2[nH]c3cc(F)ccc3c2C[C@@H]2C[C@H](O)CN2C(=O)[C@H](CC)NC(=O)[C@H](C)NC)[nH]c2cc(F)ccc12 [Birinapant]
Excess HSA synergy score [1]: 59.5

Cc1cc(Nc2cc(CN3CCOCC3)c3nc(C)c(Cc4ccc(Cl)cc4F)n3n2)n[nH]1 [Gandotinib] + CC[C@H](NC(=O)[C@H](C)NC)C(=O)N1C[C@@H](O)C[C@H]1Cc1c(-c2[nH]c3cc(F)ccc3c2C[C@@H]2C[C@H](O)CN2C(=O)[C@H](CC)NC(=O)[C@H](C)NC)[nH]c2cc(F)ccc12 [Birinapant]
Excess HSA synergy score [1]: 66.5

Cc1c(CN2CCN(S(C)(=O)=O)CC2)sc2c(N3CCOCC3)nc(-c3cnc(N)nc3)nc12 + CC[C@H](NC(=O)[C@H](C)NC)C(=O)N1C[C@@H](O)C[C@H]1Cc1c(-c2[nH]c3cc(F)ccc3c2C[C@@H]2C[C@H](O)CN2C(=O)[C@H](CC)NC(=O)[C@H](C)NC)[nH]c2cc(F)ccc12 [Birinapant]
Excess HSA synergy score [1]: 87.6

Nc1nc2[nH]cc(CCc3ccc(C(=O)N[C@@H](CCC(=O)O)C(=O)O)cc3)c2c(=O)[nH]1 [Pemetrexed disodium] + CC[C@H](NC(=O)[C@H](C)NC)C(=O)N1C[C@@H](O)C[C@H]1Cc1c(-c2[nH]c3cc(F)ccc3c2C[C@@H]2C[C@H](O)CN2C(=O)[C@H](CC)NC(=O)[C@H](C)NC)[nH]c2cc(F)ccc12 [Birinapant]
Excess HSA synergy score [1]: -173

CCC(=O)NCC[C@@H]1CCc2ccc3c(c21)CCO3 [Ramelteon] + CC[C@H](NC(=O)[C@H](C)NC)C(=O)N1C[C@@H](O)C[C@H]1Cc1c(-c2[nH]c3cc(F)ccc3c2C[C@@H]2C[C@H](O)CN2C(=O)[C@H](CC)NC(=O)[C@H](C)NC)[nH]c2cc(F)ccc12 [Birinapant]
Excess HSA synergy score [1]: 10.8

CCc1cnn2c(NCc3ccc[n+]([O-])c3)cc(N3CCCC[C@H]3CCO)nc12 + CC[C@H](NC(=O)[C@H](C)NC)C(=O)N1C[C@@H](O)C[C@H]1Cc1c(-c2[nH]c3cc(F)ccc3c2C[C@@H]2C[C@H](O)CN2C(=O)[C@H](CC)NC(=O)[C@H](C)NC)[nH]c2cc(F)ccc12 [Birinapant]
Excess HSA synergy score [1]: 5.95
Excess HSA synergy score [2]: -374

Nc1ncnc2c1ncn2[C@@H]1O[C@H](CO)[C@@H](O)[C@H]1O [Adenosine] + CC[C@H](NC(=O)[C@H](C)NC)C(=O)N1C[C@@H](O)C[C@H]1Cc1c(-c2[nH]c3cc(F)ccc3c2C[C@@H]2C[C@H](O)CN2C(=O)[C@H](CC)NC(=O)[C@H](C)NC)[nH]c2cc(F)ccc12 [Birinapant]
Excess HSA synergy score [1]: 270

Nc1ncn([C@H]2C[C@H](O)[C@@H](CO)O2)c(=O)n1 [Decitabine] + CC[C@H](NC(=O)[C@H](C)NC)C(=O)N1C[C@@H](O)C[C@H]1Cc1c(-c2[nH]c3cc(F)ccc3c2C[C@@H]2C[C@H](O)CN2C(=O)[C@H](CC)NC(=O)[C@H](C)NC)[nH]c2cc(F)ccc12 [Birinapant]
Excess HSA synergy score [1]: -104

COc1ccc2c(OCc3nnc4ccc(-c5ccccc5)nn34)ccnc2c1 + CC[C@H](NC(=O)[C@H](C)NC)C(=O)N1C[C@@H](O)C[C@H]1Cc1c(-c2[nH]c3cc(F)ccc3c2C[C@@H]2C[C@H](O)CN2C(=O)[C@H](CC)NC(=O)[C@H](C)NC)[nH]c2cc(F)ccc12 [Birinapant]
Excess HSA synergy score [1]: -55.6

O[C@@H](CNC[C@H](O)[C@H]1CCc2cc(F)ccc2O1)[C@@H]1CCc2cc(F)ccc2O1 (racemic) [rac Nebivolol hydrochloride] + CC[C@H](NC(=O)[C@H](C)NC)C(=O)N1C[C@@H](O)C[C@H]1Cc1c(-c2[nH]c3cc(F)ccc3c2C[C@@H]2C[C@H](O)CN2C(=O)[C@H](CC)NC(=O)[C@H](C)NC)[nH]c2cc(F)ccc12 [Birinapant]
Excess HSA synergy score [1]: 50.2

O=c1ccn(C2OC(CO)C(O)C2F)c(=O)[nH]1 (stereo not drawn) + CC[C@H](NC(=O)[C@H](C)NC)C(=O)N1C[C@@H](O)C[C@H]1Cc1c(-c2[nH]c3cc(F)ccc3c2C[C@@H]2C[C@H](O)CN2C(=O)[C@H](CC)NC(=O)[C@H](C)NC)[nH]c2cc(F)ccc12 [Birinapant]
Excess HSA synergy score [1]: 232

C#Cc1cccc(Nc2ncnc3cc(OC)c(OCCCCCCC(=O)NO)cc23)c1 + CC[C@H](NC(=O)[C@H](C)NC)C(=O)N1C[C@@H](O)C[C@H]1Cc1c(-c2[nH]c3cc(F)ccc3c2C[C@@H]2C[C@H](O)CN2C(=O)[C@H](CC)NC(=O)[C@H](C)NC)[nH]c2cc(F)ccc12 [Birinapant]
Excess HSA synergy score [1]: -55.2

N[C@@H](CSC(c1ccccc1)(c1ccccc1)c1ccccc1)C(=O)O [S-Trityl-L-cysteine] + CC[C@H](NC(=O)[C@H](C)NC)C(=O)N1C[C@@H](O)C[C@H]1Cc1c(-c2[nH]c3cc(F)ccc3c2C[C@@H]2C[C@H](O)CN2C(=O)[C@H](CC)NC(=O)[C@H](C)NC)[nH]c2cc(F)ccc12 [Birinapant]
Excess HSA synergy score [1]: -23.2

O=C(Nc1ccccc1Br)N[C@@H]1CCN(c2ccc(C(F)(F)F)cn2)C1 + CC[C@H](NC(=O)[C@H](C)NC)C(=O)N1C[C@@H](O)C[C@H]1Cc1c(-c2[nH]c3cc(F)ccc3c2C[C@@H]2C[C@H](O)CN2C(=O)[C@H](CC)NC(=O)[C@H](C)NC)[nH]c2cc(F)ccc12 [Birinapant]
Excess HSA synergy score [1]: -16.5

C/C=C1\NC(=O)[C@H]2CSSCC/C=C/[C@H](CC(=O)N[C@H](C(C)C)C(=O)N2)OC(=O)[C@H](C(C)C)NC1=O [Romidepsin] + CC[C@H](NC(=O)[C@H](C)NC)C(=O)N1C[C@@H](O)C[C@H]1Cc1c(-c2[nH]c3cc(F)ccc3c2C[C@@H]2C[C@H](O)CN2C(=O)[C@H](CC)NC(=O)[C@H](C)NC)[nH]c2cc(F)ccc12 [Birinapant]
Excess HSA synergy score [1]: -212
Excess HSA synergy score [2]: -1300

N#CC1(c2cccc(C(=O)Nc3cc(Oc4ccc5nc(NC(=O)C6CC6)sc5n4)ccc3F)c2Cl)CC1 [Takeda-6d] + CC[C@H](NC(=O)[C@H](C)NC)C(=O)N1C[C@@H](O)C[C@H]1Cc1c(-c2[nH]c3cc(F)ccc3c2C[C@@H]2C[C@H](O)CN2C(=O)[C@H](CC)NC(=O)[C@H](C)NC)[nH]c2cc(F)ccc12 [Birinapant]
Excess HSA synergy score [1]: 135

CC(C)(C)c1[nH]cnc1/C=c1\[nH]c(=O)/c(=C/c2ccccc2)[nH]c1=O [Plinabulin] + CC[C@H](NC(=O)[C@H](C)NC)C(=O)N1C[C@@H](O)C[C@H]1Cc1c(-c2[nH]c3cc(F)ccc3c2C[C@@H]2C[C@H](O)CN2C(=O)[C@H](CC)NC(=O)[C@H](C)NC)[nH]c2cc(F)ccc12 [Birinapant]
Excess HSA synergy score [1]: -109

Nc1nc(Cl)nc2c1ncn2[C@@H]1O[C@H](CO)[C@@H](O)[C@@H]1F [Clofarabine] + CC[C@H](NC(=O)[C@H](C)NC)C(=O)N1C[C@@H](O)C[C@H]1Cc1c(-c2[nH]c3cc(F)ccc3c2C[C@@H]2C[C@H](O)CN2C(=O)[C@H](CC)NC(=O)[C@H](C)NC)[nH]c2cc(F)ccc12 [Birinapant]
Excess HSA synergy score [1]: -118
Excess HSA synergy score [2]: -898

C[C@H]1[C@H](C)CC[C@]2(C(=O)O)CC[C@]3(C)C(=CC[C@@H]4[C@@]5(C)C[C@@H](O)[C@H](O)[C@@](C)(CO)[C@@H]5CC[C@]43C)[C@H]12 [Asiatic acid] + CC[C@H](NC(=O)[C@H](C)NC)C(=O)N1C[C@@H](O)C[C@H]1Cc1c(-c2[nH]c3cc(F)ccc3c2C[C@@H]2C[C@H](O)CN2C(=O)[C@H](CC)NC(=O)[C@H](C)NC)[nH]c2cc(F)ccc12 [Birinapant]
Excess HSA synergy score [1]: 84.9

COc1cccc2c(NCc3ccccc3)nc(-n3c(N)nc4ccccc43)nc12 + CC[C@H](NC(=O)[C@H](C)NC)C(=O)N1C[C@@H](O)C[C@H]1Cc1c(-c2[nH]c3cc(F)ccc3c2C[C@@H]2C[C@H](O)CN2C(=O)[C@H](CC)NC(=O)[C@H](C)NC)[nH]c2cc(F)ccc12 [Birinapant]
Excess HSA synergy score [1]: 17

CCC(CC)CC1(C(=O)Nc2ccccc2SC(=O)C(C)C)CCCCC1 [Dalcetrapib] + CC[C@H](NC(=O)[C@H](C)NC)C(=O)N1C[C@@H](O)C[C@H]1Cc1c(-c2[nH]c3cc(F)ccc3c2C[C@@H]2C[C@H](O)CN2C(=O)[C@H](CC)NC(=O)[C@H](C)NC)[nH]c2cc(F)ccc12 [Birinapant]
Excess HSA synergy score [1]: 134

Nc1nc(F)nc2c1ncn2[C@@H]1O[C@H](CO)[C@@H](O)[C@H]1O [2-Fluoroadenosine] + CC[C@H](NC(=O)[C@H](C)NC)C(=O)N1C[C@@H](O)C[C@H]1Cc1c(-c2[nH]c3cc(F)ccc3c2C[C@@H]2C[C@H](O)CN2C(=O)[C@H](CC)NC(=O)[C@H](C)NC)[nH]c2cc(F)ccc12 [Birinapant]
Excess HSA synergy score [1]: 41.5
